Assay results: PMC4336329 (PLoS ONE, 2015)
Screen size: about 310,000 compounds; about 2,200 (0.71%) showed an effect of 50% or more. Effects have a minus sign here. This is one part of a sample in which strong results are shown more often than they occur.

These compounds were tested against human ether-à-go-go-related gene (hERG) potassium channel (human, UniProt Q12809) (assay: primary screen, population patch clamp on CHO cells stably expressing hERG; higher = less effect of the substance).
Chain of human ether-à-go-go-related gene (hERG) potassium channel (Q12809 whole entry, looked up): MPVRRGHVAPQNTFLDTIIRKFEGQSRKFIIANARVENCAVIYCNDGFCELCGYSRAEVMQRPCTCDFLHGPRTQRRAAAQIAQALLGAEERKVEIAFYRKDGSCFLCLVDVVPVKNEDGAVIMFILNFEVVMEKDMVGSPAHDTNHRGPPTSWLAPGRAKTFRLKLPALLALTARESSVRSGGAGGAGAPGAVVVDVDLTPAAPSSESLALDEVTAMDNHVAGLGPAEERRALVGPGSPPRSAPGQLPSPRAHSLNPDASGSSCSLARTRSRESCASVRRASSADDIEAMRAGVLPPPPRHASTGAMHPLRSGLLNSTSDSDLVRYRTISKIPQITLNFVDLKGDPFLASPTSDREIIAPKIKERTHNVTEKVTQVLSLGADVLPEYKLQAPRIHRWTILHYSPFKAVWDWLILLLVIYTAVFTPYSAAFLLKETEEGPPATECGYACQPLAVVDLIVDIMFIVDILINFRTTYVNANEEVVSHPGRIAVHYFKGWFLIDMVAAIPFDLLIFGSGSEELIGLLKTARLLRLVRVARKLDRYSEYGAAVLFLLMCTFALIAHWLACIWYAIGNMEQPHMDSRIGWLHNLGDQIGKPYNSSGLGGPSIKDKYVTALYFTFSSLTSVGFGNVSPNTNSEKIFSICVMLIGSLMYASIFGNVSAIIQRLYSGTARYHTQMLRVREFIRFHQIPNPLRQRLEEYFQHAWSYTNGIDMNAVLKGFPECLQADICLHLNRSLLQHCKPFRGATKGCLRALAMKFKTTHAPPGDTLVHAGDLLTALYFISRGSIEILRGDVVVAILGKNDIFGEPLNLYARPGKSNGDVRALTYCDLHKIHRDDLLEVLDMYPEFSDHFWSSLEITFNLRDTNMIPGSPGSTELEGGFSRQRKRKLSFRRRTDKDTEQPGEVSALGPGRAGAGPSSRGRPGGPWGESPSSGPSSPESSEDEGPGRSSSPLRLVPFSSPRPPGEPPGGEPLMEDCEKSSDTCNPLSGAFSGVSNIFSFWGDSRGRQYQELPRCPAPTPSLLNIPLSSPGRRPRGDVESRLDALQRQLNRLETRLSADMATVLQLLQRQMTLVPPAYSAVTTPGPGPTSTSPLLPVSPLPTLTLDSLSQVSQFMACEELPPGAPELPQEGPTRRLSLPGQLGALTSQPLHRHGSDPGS

Compared with `CN1CCN(c2ccc(CNS(=O)(=O)Cc3cccc(C(F)(F)F)c3)cc2)CC1`, `COc1ccc(N2CCN(C(=O)/C=C/c3ccco3)CC2)cc1` is lower in “hERG current change (%, negative = inhibition) at 1uM” value: 7.74% for the first, 6.52% for the second.

Compared with `N=c1c(C(=O)NCCN2CCOCC2)cc2c(=O)n3ccccc3nc2n1CCc1ccccc1`, `Cc1ccc(Cn2c(=N)c(C(=O)NCCN3CCOCC3)cc3c(=O)n4ccccc4nc32)cc1` is higher in “hERG current change (%, negative = inhibition) at 1uM” value: -33.1% for the first, -8.25% for the second.

Going from `N=c1c(S(=O)(=O)c2ccc(Br)cc2)cc2c(=O)n3ccccc3nc2n1Cc1ccco1` to `N=c1c(S(=O)(=O)c2ccc(Cl)cc2)cc2c(=O)n3ccccc3nc2n1Cc1ccco1`, the “hERG current change (%, negative = inhibition) at 1uM” value falls from 15.4% to 14%.

Compared with `N=c1c(C(=O)NCc2ccccc2)cc2c(=O)n3ccccc3nc2n1Cc1ccco1`, `N=c1c(C(=O)NCc2ccco2)cc2c(=O)n3ccccc3nc2n1Cc1ccccc1` is lower in “hERG current change (%, negative = inhibition) at 1uM” value: -75.5% for the first, -81.6% for the second.

Compared with `CC(C)n1c(=N)c(C(=O)NCCc2ccccc2)cc2c(=O)n3ccccc3nc21`, `N=c1c(C(=O)NCCc2ccccc2)cc2c(=O)n3ccccc3nc2n1Cc1ccco1` is higher in “hERG current change (%, negative = inhibition) at 1uM” value: -78.6% for the first, -67.5% for the second.

Compared with `COc1ccc(CCNC(=O)c2cc3c(=O)n4cccc(C)c4nc3n(Cc3ccco3)c2=N)cc1OC`, `COc1ccc(CCNC(=O)c2cc3c(=O)n4ccccc4nc3n(Cc3ccco3)c2=N)cc1OC` is lower in “hERG current change (%, negative = inhibition) at 1uM” value: -21.8% for the first, -74.3% for the second.

First: N=c1c(C(=O)NCc2ccco2)cc2c(=O)n3ccccc3nc2n1CCc1ccccc1
Second: Cc1ccc(Cn2c(=N)c(C(=O)NCc3ccco3)cc3c(=O)n4ccccc4nc32)cc1
The “hERG current change (%, negative = inhibition) at 1uM” value of the first is lower: -84.2% for the first, -67.9% for the second.

Compared with `COc1ccc(CCNC(=O)c2ccc3c(=O)n(Cc4ccco4)c(=S)[nH]c3c2)cc1OC`, `CCn1c(=O)c(C(=O)NCCc2ccc(OC)c(OC)c2)c(O)c2ccccc21` is lower in “hERG current change (%, negative = inhibition) at 1uM” value: 13.6% for the first, 8.62% for the second.

Going from `O=C(NCCc1ccccc1)c1cnc2ccccn2c1=O` to `N=c1c(C(=O)NCc2ccc(F)cc2)cc2c(=O)n3ccccc3nc2n1Cc1ccco1`, the “hERG current change (%, negative = inhibition) at 1uM” value falls from 8.72% to -85%.

Going from `N=c1c(S(=O)(=O)c2ccccc2)cc2c(=O)n3ccccc3nc2n1Cc1ccco1` to `Cc1ccc(CNC(=O)c2cc3c(=O)n4ccccc4nc3n(Cc3ccco3)c2=N)cc1`, the “hERG current change (%, negative = inhibition) at 1uM” value falls from 18.6% to -38.1%.

Going from `CC(=O)c1ccc(OCCCC(=O)Nc2cccc(S(=O)(=O)N3CCCCC3)c2)cc1` to `Cc1ccc(C(=O)NCCNS(=O)(=O)c2ccccc2)cc1`, the “hERG current change (%, negative = inhibition) at 1uM” value rises from -3.68% to -1.17%.

Compared with `Oc1ccc2ccccc2c1Br`, `CCN(CC)c1ccc(/C=N/N2CCN(Cc3ccccc3)CC2)c(O)c1` is lower in “hERG current change (%, negative = inhibition) at 1uM” value: 12.1% for the first, -0.743% for the second.

Compared with `CCC(=O)Nc1nnc(S(=O)(=O)N(CC)c2ccc(OC)cc2)s1`, `CCN(CC)c1ccc(NC(=O)c2cc(OC)cc(OC)c2)c(C)c1` is lower in “hERG current change (%, negative = inhibition) at 1uM” value: 23.9% for the first, -2.35% for the second.

Going from `COc1ccc(/C=C(/NC(=O)c2ccccc2)C(=O)N2CCCC2)cc1OC` to `Cc1ccc(C)n1-c1ccc(C(=O)Nc2ccccc2F)cc1`, the “hERG current change (%, negative = inhibition) at 1uM” value falls from 14.3% to 10.7%.

Compared with `CC(=O)Oc1ccc2c3c(c(=O)oc2c1C)CCCC3`, `CCOC(=O)CNC(=O)c1cc2c(=O)[nH]c3ccc(C)cc3c2s1` is lower in “hERG current change (%, negative = inhibition) at 1uM” value: 15.5% for the first, 11.1% for the second.

First: O=C(NC1CC1)c1ccc2snnc2c1
Second: O=C(NCCc1ccc(Cl)cc1)c1cccnc1
The “hERG current change (%, negative = inhibition) at 1uM” value of the first is lower: 6.14% for the first, 9.38% for the second.

First: CC1CN(CC(=O)Nc2ccc([N+](=O)[O-])cc2Br)CC(C)O1 (stereo not drawn)
Second: Cn1c(CSCc2ccc(Cl)c(Cl)c2)nnc1SCC(=O)Nc1nccs1
The “hERG current change (%, negative = inhibition) at 1uM” value of the first is higher: 4.18% for the first, 2.81% for the second.

First: COc1ccc(N2C(=O)C3CCCN3C2c2ccc(F)cc2)cc1Cl (stereo not drawn)
Second: O=C(CN1C(=O)/C(=C\c2ccccc2Cl)Oc2ccccc21)NCc1cccnc1
The “hERG current change (%, negative = inhibition) at 1uM” value of the first is higher: 8.28% for the first, 5.85% for the second.

Compared with `CC1CCN(S(=O)C23CC4CC(CC(C4)C2)C3)CC1` (stereo not drawn), `CN(C)C1=NC[C@H](Cc2ccccc2)N1CCC1CCCC1` is lower in “hERG current change (%, negative = inhibition) at 1uM” value: 16.3% for the first, -19.7% for the second.

Compared with `Fc1cccc(Cl)c1Cn1nnc2c(N3CCC4(CC3)OCCO4)ncnc21`, `N=c1c(C(=O)NCc2ccco2)cc2c(=O)n3ccccc3nc2n1Cc1ccc(Cl)cc1` is lower in “hERG current change (%, negative = inhibition) at 1uM” value: 13.7% for the first, -55.7% for the second.

Compared with `CCCCCCCN1C(N(C)C)=NC[C@@H]1Cc1ccccc1`, `CN(C)C1=NC[C@H](Cc2ccccc2)N1CCCCc1ccccc1` is higher in “hERG current change (%, negative = inhibition) at 1uM” value: -69% for the first, -42.2% for the second.
